In one assay the test system is MCC-26. Kind of assay: qHTS assay to identify novel small-molecules to repurpose for Merkel cell carcinoma treatment (AID 1296009). Further: nearly all actives have a fitted effect of over 60% in size. Further: potency means the concentration at half of the fitted maximal effect. The following applies: MCC and control cell lines, CellTiter-Glo viability, 72 h; series mostly up to 46 µM. The procedure, abridged:
(§1)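 qHTS format: cells treated with library compounds in DMSO across 8 (NPC) or 11 (MIPE) concentrations. Readout after 72 hr at 37 degree celsius was CellTiter-Glo luminescence.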
(In general: Quantitative high-throughput screening tests each substance at several concentrations.)

The next assay deals with MKL-1. The assay is described as above. Conditions: MCC and control cell lines, CellTiter-Glo viability, 72 h; series mostly up to 46 µM. The procedure, abridged:
as §1

The next assay relates to UISO. The assay is described as above. The following applies: MCC and control cell lines, CellTiter-Glo viability, 72 h; series mostly up to 46 µM. The procedure, abridged: as §1
For orientation: Cellular ATP, detected with luciferase, serves as a proxy for viable cell number.

A further assay relates to C33A. Kind of assay: Primary qHTS to identify gynecologic anti-cancer compounds using libraries of approved drugs and bioactive compounds (AID 1345084). Further: nearly all actives have a fitted effect of over 55% in size. The following applies: Gynecologic cancer cell panel viability, ATPlite luminescence, 48 h; series mostly up to 57.5 µM. The procedure, abridged:
(§2)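 Cells, 1,000 per well, plated 16 h, then exposed 48 h at 37 C to compounds. Viability by ATPlite luminescence after 15 min at room temperature.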

Another assay relates to CAOV3. The description is as above. The following applies: Gynecologic cancer cell panel viability, ATPlite luminescence, 48 h; series mostly up to 57.5 µM. Put shortly:
as §2

A further assay has as its system CASKI. Described as above. Conditions: Gynecologic cancer cell panel viability, ATPlite luminescence, 48 h; series mostly up to 57.5 µM. The procedure, abridged:
as §2

The subject of the next assay is Es-2. The description is as above. Conditions: Gynecologic cancer cell panel viability, ATPlite luminescence, 48 h; series mostly up to 57.5 µM. The procedure, abridged:
as §2

Another assay has as its system WaGa. Kind of assay: qHTS assay to identify novel small-molecules to repurpose for Merkel cell carcinoma treatment (AID 1296009). Further: nearly all actives have a fitted effect of over 60% in size. Further: potency means the concentration at half of the fitted maximal effect. Conditions: MCC and control cell lines, CellTiter-Glo viability, 72 h; series mostly up to 46 µM. Put shortly: as §1
In another assay the test system is MKL-2. Described as above. The following applies: MCC and control cell lines, CellTiter-Glo viability, 72 h; series mostly up to 46 µM. The procedure, abridged:
as §1

A further assay deals with NIH3T3. The assay is described as above. Conditions: MCC and control cell lines, CellTiter-Glo viability, 72 h; at 44.8 µM (top of the series) unless noted. The procedure, abridged:
as §1

Records with an inconclusive call do not appear. Active and inactive are the calls of the source. The call rests on the fitted dose curve; in most records, active means well fitted curve in the direction sought with a large enough effect; inconclusive means small, poorly fitted or top-dose-only effect, or another doubt; inactive means no such curve, though single readings can be large; an effect the other way counts as inactive or inconclusive.

For `O=C(N/N=C/c1ccc([N+](=O)[O-])o1)c1cc([N+](=O)[O-])cc([N+](=O)[O-])c1O`, the Potency result with MCC-26, in the assay with MKL-1, in the assay on UISO, in the assay on C33A and with Es-2 was “inactive” each time. Moreover, the result with CAOV3 and in the assay on CASKI was inactive.

In the case of `COc1cc(CCN)cc(OC)c1OC`, the Potency result with MCC-26, in the assay on MKL-1, with UISO, in the assay with WaGa, with C33A and in the assay with Es-2 was “inactive” each time. For the same compound, the outcome in the assay on CAOV3 and with CASKI was inactive.

Regarding `C=CCC1(C(C)CC)C(=O)NC(=O)NC1=O` (stereo not given), the Potency entry with MKL-1, in the assay on MKL-2, in the assay with UISO, in the assay on WaGa, with C33A and in the assay on Es-2 was “inactive” each time. For the same compound, the outcome in the assay with NIH3T3, in the assay with CAOV3 and in the assay with CASKI was inactive.

Consider `CCC1(c2ccccc2)C(=O)N(COC)C(=O)N(COC)C1=O`, for which the Potency result with MKL-1, in the assay on MKL-2, with UISO, with WaGa, in the assay with C33A and in the assay on Es-2 was “inactive” each time. For the same compound, the compound was called inactive with NIH3T3, in the assay on CAOV3 and in the assay on CASKI.

On to `CC(C)(C)NCC(O)c1cc(Cl)c(N)c(C(F)(F)F)c1` (stereo not given), for which the Potency result in the assay with MKL-1, with MKL-2, in the assay with UISO, in the assay with WaGa, in the assay with C33A and in the assay on Es-2 was “inactive” in each case. Besides, the compound was classed as inactive with NIH3T3, in the assay on CAOV3 and with CASKI.

Take `O=c1c(C2CC(c3ccc(-c4ccc(Br)cc4)cc3)Cc3ccccc32)c(O)sc2ccccc12` (stereo not given): the Potency result in the assay with MCC-26, in the assay with MKL-1, with MKL-2, in the assay with C33A and with Es-2 was “inactive” in each case. Besides, the compound was called inactive with CAOV3 and in the assay on CASKI.

Consider `CCN(CCO)CCn1c(Cc2ccccc2)nc2c1c(=O)n(C)c(=O)n2C`, for which the Potency entry in the assay with MCC-26, in the assay with MKL-1, with MKL-2, in the assay with UISO, with WaGa and in the assay on C33A was “inactive” throughout. For the same compound, the Potency entry in the assay on Es-2 was “inactive”. The compound was classed as inactive in the assay with CAOV3 and in the assay with CASKI.

As to `CCC1(c2ccc(N)cc2)CCC(=O)NC1=O` (stereo not given), the Potency result in the assay on MCC-26, with MKL-1, with MKL-2, in the assay on UISO, with WaGa and in the assay with C33A was “inactive” in each case. Further, in the assay with Es-2, the Potency result was “inactive”. The result in the assay on CAOV3 and in the assay on CASKI was inactive.

`O=C(Nc1ccc(Br)cc1)c1cc(Br)cc(Br)c1O`: the Potency result with MCC-26, with MKL-1, with MKL-2, in the assay on UISO and in the assay on C33A was “inactive” in each case. Besides, the result with CAOV3 and with CASKI was inactive.

For the compound `O=C1CN=C(c2ccccc2)c2cc([N+](=O)[O-])ccc2N1`, the Potency result with MCC-26, in the assay with MKL-1, with MKL-2, in the assay with UISO, in the assay on WaGa and with C33A was “inactive” each time. Besides, in the assay with Es-2, the Potency entry was “inactive”. For the same compound, the outcome in the assay with CAOV3 and in the assay on CASKI was inactive.

Regarding `O=[N+]([O-])O[C@H]1CO[C@H]2[C@@H]1OC[C@H]2O[N+](=O)[O-]`, the Potency result in the assay with MCC-26, in the assay with MKL-1, with MKL-2, in the assay with UISO, in the assay with WaGa and with C33A was “inactive” each time. The Potency entry in the assay with Es-2 is “inactive”. In addition, the call in the assay on CAOV3 and in the assay on CASKI was inactive.

In the case of `COc1cccc(C(=O)CCN[C@@H](C)[C@H](O)c2ccccc2)c1`, the Potency entry in the assay on MCC-26, in the assay with C33A and with Es-2 was “inactive” each time. Also, the Potency in the assay with MKL-2 was 15 µM (active). Also, the result in the assay on CAOV3 and in the assay with CASKI was inactive.

Take `CN1C(=O)NC(=O)C(C)(C2=CCCCC2)C1=O` (stereo not given): the Potency entry with MKL-1, in the assay with MKL-2, in the assay on UISO, in the assay with WaGa, in the assay on C33A and in the assay with Es-2 was “inactive” throughout. Also, the call in the assay on NIH3T3, with CAOV3 and with CASKI was inactive.

As to `CCN(CC)C(=O)[C@@H]1C=C2c3cccc4[nH]cc(c34)C[C@H]2N(C)C1`, the Potency entry in the assay on MCC-26, in the assay with C33A and in the assay on Es-2 was “inactive” in each case. Also, the compound was called inactive in the assay on CAOV3 and with CASKI.

Take `COC(=O)C(Cl)C(=O)OC`: the Potency result with MCC-26, with MKL-1, in the assay with MKL-2, in the assay on UISO, in the assay on WaGa and in the assay with C33A was “inactive” throughout. Also, the Potency result in the assay on Es-2 was “inactive”. Besides, in the assay with CASKI, the call was inactive.

Regarding `CCN(CC)CCc1c[nH]c2ccccc12`, the Potency result with MCC-26, in the assay on MKL-1, in the assay with MKL-2, with WaGa, with C33A and in the assay with Es-2 was “inactive” each time. Further, the result with CAOV3 and in the assay with CASKI was inactive.

Regarding `O=C1c2ccccc2C(=O)C1C(=O)C(c1ccccc1)c1ccccc1`, the Potency result with MCC-26, with UISO, with C33A and in the assay on Es-2 was “inactive” in each case. Also, the Potency in the assay with WaGa is 23.7 µM (active). Further, the outcome in the assay on CAOV3 and in the assay with CASKI was inactive.

Regarding `CC(Cc1ccccc1)N(C)Cc1ccco1` (stereo not given), the Potency result in the assay with MCC-26, in the assay with MKL-1, with MKL-2, with UISO, with WaGa and in the assay with C33A was “inactive” each time. For the same compound, the Potency entry in the assay with Es-2 is “inactive”. For the same compound, the result in the assay with CAOV3 and in the assay on CASKI was inactive.

Regarding `NC(=O)CS(=O)C(c1ccccc1)c1ccccc1` (stereo not given), the Potency result in the assay with MCC-26, with MKL-1, in the assay on MKL-2, in the assay with UISO, with WaGa and in the assay with C33A was “inactive” in each case. Also, the Potency entry in the assay with Es-2 was “inactive”. For the same compound, the compound was classed as inactive in the assay with CAOV3 and in the assay on CASKI.

`C[C@]12Cc3cn[nH]c3C[C@@H]1CC[C@@H]1[C@@H]2CC[C@@]2(C)[C@H]1CC[C@]2(C)O`: the Potency entry in the assay with MCC-26, in the assay with MKL-1, in the assay with MKL-2, in the assay on WaGa, with C33A and in the assay on Es-2 was “inactive” each time. The outcome in the assay with CAOV3 and in the assay with CASKI was inactive.

On to `COP(=S)(OC)Oc1cc(Cl)c(Cl)cc1Cl`, for which the Potency entry with MCC-26, with MKL-1, with UISO, in the assay with WaGa, with C33A and in the assay with Es-2 was “inactive” throughout. Besides, the compound was called inactive in the assay with CAOV3 and in the assay on CASKI.

Regarding `C[C@]12CC[C@H]3[C@@H](CCC4=CC(=O)CC[C@@H]43)[C@@H]1CC[C@@H]2OC(=O)CCc1ccco1`, the Potency entry in the assay with MCC-26, in the assay with WaGa, with C33A and with Es-2 was “inactive” throughout. Moreover, the call in the assay with CAOV3 and with CASKI was inactive.

As for `CCCCC/C=C\C/C=C\C/C=C\C/C=C\CCCC(=O)NCC(=O)O`, the Potency result with MCC-26, in the assay with MKL-1, in the assay on UISO, in the assay on WaGa, in the assay with C33A and in the assay with Es-2 was “inactive” each time. The result with NIH3T3, in the assay on CAOV3 and in the assay with CASKI was inactive.

With `CC(C)=CC1C(C(=O)OCN2C(=O)C3=C(CCCC3)C2=O)C1(C)C` (stereo not given), the Potency result in the assay on MCC-26, in the assay with MKL-1, in the assay on MKL-2, with UISO, in the assay with WaGa and with C33A was “inactive” throughout. The Potency entry in the assay with Es-2 was “inactive”. Besides, in the assay on CASKI, the result was inactive.

With `COC(=O)[C@@H](N)CCCN/C(N)=N/[N+](=O)[O-]`, the Potency entry with MCC-26, in the assay with MKL-1, in the assay with MKL-2, in the assay with UISO, with WaGa and in the assay with C33A was “inactive” each time. Moreover, the Potency entry with Es-2 is “inactive”. Moreover, the result with CASKI was inactive.

As to `COP(=S)(OC)SCN1C(=O)c2ccccc2C1=O`, the Potency result with MCC-26, with C33A and in the assay with Es-2 was “inactive” each time. Moreover, the Potency in the assay on MKL-2 was 11.9 µM (active). The call with CAOV3 and in the assay with CASKI was inactive.

Consider `CC(=O)OCC1=C(C(=O)O)N2C(=O)[C@@H](N)[C@H]2SC1`, for which the Potency entry in the assay with MCC-26, in the assay with MKL-1, in the assay on UISO, in the assay on C33A and in the assay on Es-2 was “inactive” throughout. Besides, the outcome in the assay on CAOV3 and in the assay with CASKI was inactive.

On to `O=C1OC(CCN2CCCCC2)OC1(c1ccccc1)c1ccccc1` (stereo not given), for which the Potency result in the assay on MCC-26, in the assay on C33A and in the assay with Es-2 was “inactive” throughout. Besides, the Potency was 21.1 µM (active) with MKL-1 and 6.68 µM (active) in the assay on MKL-2. For the same compound, the call with CAOV3 and in the assay with CASKI was inactive.

The values are drawn from PubChem BioAssay (NCATS).
